Screening data (PubChem)
Only some compounds are listed: those with a hit (about 2.3% of all), similar ones and a draw of the others.
Mito fusion act: qHTS Assay for Small Molecule Inhibitors of Mitochondrial Division or Activators of Mitochondrial Fusion; S. cerevisiae fusion-defective mutant growth rescue, CellTiterGlo 48 h; Potency, µM (highest dose often 46.1 µM), for the others: top-dose growth rescue (activation), usual class: activators; 0.23% of 320,000 active; note: potency is the fitted concentration of half-maximal effect; % of control where 0% means no effect; nearly all actives have a fitted effect of over 45% in size
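S. cerevisiae fusion-defective temperature-sensitive mutants (e.g. fzo1-1, mgm1-5) grown 48 h at 37C in YPEG (ethanol/glycerol non-fermentable) medium with 23 nl compound per well; growth rescue read as CellTiterGlo luminescence.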
Nrf2 ARE act: qHTS of Nrf2 Activators. AID 624171, 2012. Potency, µM (titrated, usually from 46.1 µM), without a hit: at the top dose activation, usual class: activators. AREc32 ARE-luciferase reporter (MCF7-derived line), luminescence, 24 h. 0.31% of 410,000 active; note: potency is the fitted concentration of half-maximal effect; % of control where 0% means no effect; nearly all actives have a fitted effect of over 65% in size
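Nrf2 activation is followed as ARE-luciferase induction in the AREc32 line after one day of compound treatment; luminescence is read with Steady-Glo.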
miR-21 act: qHTS Assay for Modulators of miRNAs and/orActivators of miR-21; HeLa miR-21 FLuc reporter, luciferase, 48 h; Potency, µM (titrated, usually from 38.3 µM), without a hit: top-dose activity change, positive = activation, most hits filed as activators; 340,000 tested, under 10 active;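 note: % of control where 0% means no effect; miR-21 action dims this reporter so a rising signal means less miR-21 action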
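Compounds were titrated across several concentrations (up to approximately 40 uM) and incubated 48 hours with HeLa miR-21-FLuc reporter cells (miR-21 target sequence downstream of FLuc, endogenous miR-21). Readout was firefly luciferase luminescence after lytic detection reagent.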
A549 tox-1: Nrf2 qHTS screen for inhibitors: counterscreen for cytotoxicity. A549 ARE-Fluc cells, CellTiter-Fluor viability, 18-24 h. Potency, µM (doses to about 46 µM), for the others: at the highest dose activity change, negative = cytotoxicity, actives largely listed as inhibitors. 0.16% of 390,000 active; note: potency is the fitted concentration of half-maximal effect; % is set by controls: 0 for no effect and ±100 for the full control effect
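Cytotoxicity counterscreen: CellTiter-Fluor fluorescence was measured in A549 ARE_Fluc cells after 18-24 h of compound exposure in a concentration series. The subsequent BugLite luminescent read reports ARE-luciferase activity.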
Glioma ERSR ind: qHTS for Inducers of the Endoplasmic Reticulum Stress Response (ERSR) in Human Glioma: qHTS. AID 602332, 2012. 0.02% of 420,000 active. U87-MG GRP78 promoter luciferase reporter, 16 h. Potency, µM, inactives show top-dose activation, hits mostly activators; note: potency is the fitted concentration of half-maximal effect; series mostly up to about 76 µM; % of control where 0% means no effect; nearly all actives have a fitted effect of over 35% in size
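Stably transfected U87-MG glioma cells carrying a GRP78-based luciferase sensor; 16 h compound incubation. Luminescence end-point read 10 min after Bright-Glo addition at room temperature.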
Nrf2 inh: Nrf2 qHTS screen for inhibitors | A549 ARE-Fluc reporter, luciferase luminescence, 18-24 h | Potency, µM (highest dose often 46 µM), without a hit: at the highest dose activity change, negative = inhibition, actives largely listed as inhibitors | 2.1% of 360,000 active; note: potency is the fitted concentration of half-maximal effect; % is set by controls: 0 for no effect and ±100 for the full control effect; nearly all actives have a fitted effect of over 60% in size
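Quantitative HTS in A549 cells stably bearing an antioxidant response element-firefly luciferase construct. Inhibition of Nrf2-driven transcription was scored by luminescence after 18-24 h of compound exposure at 37 °C.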
FLuc counter 3: Nrf2 qHTS screen for inhibitors: Purified Fluc Biochemical Counterscreen for Hit Validation | AID 720522, 2013 | 4% of 1,400 active | purified firefly luciferase, luminescence inhibition | shares compounds with Nrf2 inh | Potency, µM (top dose mostly 57.5 µM), inactives show top-dose activity change, negative = inhibition, hits mostly inhibitors; note: potency is the fitted concentration of half-maximal effect; % is set by controls: 0 for no effect and ±100 for the full control effect; nearly all actives have a fitted effect of over 65% in size
Target sequence (P08659 whole entry, looked up): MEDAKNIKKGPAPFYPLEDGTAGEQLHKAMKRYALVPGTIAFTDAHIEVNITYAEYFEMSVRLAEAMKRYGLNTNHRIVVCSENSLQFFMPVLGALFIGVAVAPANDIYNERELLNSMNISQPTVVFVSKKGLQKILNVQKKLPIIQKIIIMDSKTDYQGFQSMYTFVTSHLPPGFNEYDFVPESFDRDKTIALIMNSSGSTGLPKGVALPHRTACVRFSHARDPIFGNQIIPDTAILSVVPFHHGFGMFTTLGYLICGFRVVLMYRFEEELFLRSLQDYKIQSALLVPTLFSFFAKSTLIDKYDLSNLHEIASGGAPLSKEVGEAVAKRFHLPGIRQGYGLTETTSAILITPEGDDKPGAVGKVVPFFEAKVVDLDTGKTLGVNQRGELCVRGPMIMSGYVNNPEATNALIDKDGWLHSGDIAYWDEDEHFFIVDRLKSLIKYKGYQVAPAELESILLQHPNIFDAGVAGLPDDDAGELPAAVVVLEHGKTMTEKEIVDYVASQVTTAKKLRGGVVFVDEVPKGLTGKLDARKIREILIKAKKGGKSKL
A549 tox-2: Nrf2 qHTS screen for inhibitors: A549 ARE-Fluc Cytotoxicity Counterscreen for Hit Validation; shares compounds with Nrf2 inh; A549 ARE-Fluc cells, cytotoxicity counterscreen; Potency, µM (titrated, usually from 46.1 µM), for inactives: at the highest dose activity change, negative = cytotoxicity, most hits filed as inhibitors; 2% of 1,400 active; AID 720523, 2013;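 note: potency is the fitted concentration of half-maximal effect; cells exposed to compounds for 18 to 24 hours; % is set by controls: 0 for no effect and ±100 for the full control effect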
ARE-Fluc inh: Nrf2 qHTS screen for inhibitors: Nrf2 A549 ARE-Fluc Confirmation Assay for Hit Validation. shares compounds with Nrf2 inh. A549 ARE-firefly luciferase reporter, luminescence. Potency, µM (highest dose often 46.1 µM), inactives show at the highest dose activity change, negative = inhibition, actives largely listed as inhibitors. 74% of 1,400 active; note: potency is the fitted concentration of half-maximal effect; % is set by controls: 0 for no effect and ±100 for the full control effect; nearly all actives have a fitted effect of over 65% in size
Active calls of the source: *; ? = inconclusive; . = not tested or not shown. Calls come from the whole dose curve; as a rule, active = well fitted curve in the direction sought with a large enough effect; inconclusive = small, poorly fitted or top-dose-only effect, or another doubt; inactive = no such curve, though single readings can be large; an effect the other way counts as inactive or inconclusive.

SMILES	Mito fusion act	Nrf2 ARE act	miR-21 act	A549 tox-1	Glioma ERSR ind	Nrf2 inh	FLuc counter 3	A549 tox-2	ARE-Fluc inh
CCCC(=O)NC(NC(=S)Nc1ccc(N=Nc2ccccc2)cc1)C(Cl)(Cl)Cl (configuration not stated)	0%	-1%	29%	?	-7%	8.2µM*	-21%	?	7.3µM*
CC(C)CNc1ncnc2onc(-c3ccc(Cl)cc3)c12	.	0%	-17%	1%	-2%	-8%	.	.	.
CC(C)C[C@H](NC(=O)c1[nH]cnc1C(=O)N[C@@H](C)C(=O)OCc1ccccc1)C(=O)OCc1ccccc1	.	-1%	.	2%	?	5%	.	.	.
Cc1c(C(=O)N2CCCCC2)oc2ccc(S(=O)(=O)N3CC(C)CC(C)C3)cc12 (configuration not stated)	-14%	2%	22%	-12%	-7%	9.2µM*	-1%	-14%	9.2µM*
C/C(=C\c1ccccc1)CN1CCN(c2cccc(Cl)c2)CC1	-2%	-1%	-8%	-17%	-4%	-10%	.	.	.
COc1ccc(OC)c2sc(NC(=O)c3cccc(N4C(=O)CCC4=O)c3)nc12	3%	-1%	0%	-2%	-6%	-3%	.	.	.
CC(C)Cn1c(C(C)C)nc([N+](=O)[O-])c1S(=O)(=O)c1ccc(F)cc1	1%	22µM*	29%	?	-3%	9.2µM*	1%	-18%	-22%
Cc1cccc(C)c1NC(=O)CN(C)C(=O)c1cccc(S(=O)(=O)N2CCN(c3ccc(F)cc3)CC2)c1	2%	0%	.	?	-5%	5.2µM*	5%	-17%	9.2µM*
O[C@@H]1[C@@H](O)C=C2CCN3Cc4cc5c(cc4[C@H]1C23)OCO5 (some centres not stated)	-39%	-2%	.	?	-5%	6.5µM*	1%	?	7.3µM*
O=C(Nc1nc(-c2ccccn2)cs1)c1cc(Cl)ccc1[N+](=O)[O-]	-6%	?	10%	?	-2%	4.1µM*	15µM*	-27%	1.8µM*
CCC(=O)NC1CCN(C(=S)NC)CC1	2%	0%	-1%	0%	1%	?	.	.	.
Cc1cc(C)c2oc(-c3ccc(NC(=O)c4cc(Br)ccc4Cl)cc3)nc2c1	.	3%	-6%	1%	-4%	5.8µM*	-13%	-1%	7.3µM*
COc1ccc(CC(=O)Nc2ccncc2Cl)cc1	-2%	-1%	0%	-1%	-1%	5.2µM*	2%	7%	?
Cc1cccc(NC(=O)CNC(=O)Cn2ncc(Cl)c(Cl)c2=O)c1C	.	?	.	-7%	-14%	3%	.	.	.
CN(C(=O)CSc1nnc2[nH]c(=O)cc(-c3ccccc3)n12)c1ccccc1	.	-1%	1%	11%	-4%	.	.	.	.
COc1ccc(NC(=O)C2CC(=O)N(Cc3ccc(C)cc3)C2)cc1S(=O)(=O)N1CCCCC1 (configuration not stated)	-3%	2%	2%	0%	-2%	?	.	.	.
CCCc1[nH]nc2c1C(c1ccsc1)C(C#N)=C(N)O2 (configuration not stated)	-8%	3%	-1%	-4%	-4%	-2%	.	.	.
Cc1noc(C)c1NC(=O)NCCN1CCN(Cc2ccccc2)CC1	3%	0%	0%	-4%	1%	11%	.	.	.
CCOC(=O)C1CCCN(C(=O)CCNC(=O)Cn2ccc3ccccc3c2=O)C1 (configuration not stated)	-4%	-1%	0%	2%	-6%	0%	.	.	.
O=C(Cc1c(C(=O)O)[nH]c2ccccc12)NC1CCCC1	-2%	0%	-2%	-8%	-4%	?	.	.	.
Cc1nc2nncn2c(NCc2ccc(Cl)cc2)c1C	.	3%	?	-5%	-4%	3.3µM*	-1%	-2%	6.5µM*
CN(c1ccccc1)S(=O)(=O)c1cccc(NC(=O)CSc2ncn[nH]2)c1	-5%	0%	5%	7%	-2%	?	.	.	.
CCCCCCC[n+]1ccc(C)c2ccccc21	.	.	.	.	-4%	.	2%	-15%	.
CCC(C(=O)NCCC1=CCCCC1)n1nc(C)c2c(C)n(-c3ccccc3)nc2c1=O (configuration not stated)	1%	-1%	12%	-3%	-4%	-15%	.	.	.
O=C1/C(=C/c2ccc3c(c2)OCO3)SC(=S)N1CCC(=O)N(CCO)c1ccccc1	.	17%	.	.	-8%	.	.	.	.
SMILES	Mito fusion act	Nrf2 ARE act	miR-21 act	A549 tox-1	Glioma ERSR ind	Nrf2 inh	FLuc counter 3	A549 tox-2	ARE-Fluc inh
CCCCC(=O)O[C@]1(C(=O)CO)CC[C@H]2[C@@H]3CCC4=CC(=O)CC[C@]4(C)[C@H]3[C@@H](O)C[C@@]21C	4%	0%	-35%	-8%	-1%	0.016µM*	-1%	-14%	0.013µM*
CCOC(=O)c1sc(NC(=O)c2cc(-c3ccccc3C)nc3ccccc23)c(C#N)c1C	1%	5%	?	?	-9%	4.1µM*	12µM*	?	4.1µM*
O=C(O)c1ccc(N/N=C/C(Br)=C/c2ccccc2)cc1	-3%	?	-31%	?	7%	?	.	.	.
COc1ccc(N2CCN(c3ncnc4c3[nH]c3ccccc34)CC2)cc1	1%	4%	17%	-10%	-4%	5.8µM*	1%	0%	2.9µM*
Cc1nc2ccccn2c1C(=O)NC1CCCc2ccccc21 (configuration not stated)	22%	2%	14%	3%	-3%	1.6µM*	0%	-7%	4.6µM*
CN1/C(=C\C(=O)C[n+]2cccc(Br)c2)C(C)(C)c2ccccc21	-1%	0%	?	-23%	-5%	3.3µM*	-1%	-11%	4.1µM*
CCOc1cc(/C=N/NC(N)=S)cc(Br)c1OCc1ccccc1C	20%	5%	24%	-17%	-5%	?	.	.	.
